ST2 IL33 inh = IL1RL1 inhibition | hit rate 2.3% among 78,000 | inhibition, % for hits at 17 µM | Q01638 | AlphaLISA ST2-Fc/biotin-IL-33 interaction, 1 h; in the data active = inhibition above about 30%
Target sequence (Q01638 whole entry, looked up): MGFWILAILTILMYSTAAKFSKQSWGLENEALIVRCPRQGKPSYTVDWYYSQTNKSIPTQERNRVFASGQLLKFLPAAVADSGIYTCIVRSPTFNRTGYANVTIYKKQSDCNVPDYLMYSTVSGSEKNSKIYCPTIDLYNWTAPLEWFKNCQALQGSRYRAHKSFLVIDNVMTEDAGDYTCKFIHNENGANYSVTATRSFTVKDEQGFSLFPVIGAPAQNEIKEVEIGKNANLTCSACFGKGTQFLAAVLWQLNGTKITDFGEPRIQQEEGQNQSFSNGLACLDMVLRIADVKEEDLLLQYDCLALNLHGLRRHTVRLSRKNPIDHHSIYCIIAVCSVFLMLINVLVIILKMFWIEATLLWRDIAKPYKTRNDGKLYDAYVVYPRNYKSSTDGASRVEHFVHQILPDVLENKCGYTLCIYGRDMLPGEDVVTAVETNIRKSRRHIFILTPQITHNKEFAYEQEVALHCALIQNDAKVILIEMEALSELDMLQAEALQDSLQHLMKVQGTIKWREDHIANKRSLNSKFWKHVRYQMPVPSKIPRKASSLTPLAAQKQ
* = called active by the depositor; i = inactive. Shown is part of a subset that was picked to be rich in hits.

SMILES | ST2 IL33 inh
Cn1c(Br)nc2c1c(=O)n(Cc1ccccc1)c(=O)n2C | i
COc1ccccc1-n1c(O)c(C=Nc2ccc(C)cc2)c2ccccc2c1=O | 34%*
COc1ccc(-n2cnc3c(oc4ccccc43)c2=O)cc1 | i
Cc1cccc(N(CC(=O)NCc2n[nH]c3c2CCC3)S(C)(=O)=O)c1 | i
Cc1nc2sccn2c1-c1c(-c2ccccc2)ncn1CCC1CCCN1C (stereo unspecified) | i
CCOc1ccc2nc(N3CCC(C(=O)N(CC)CCn4cccn4)CC3)nc(C)c2c1 | i
O=C(/C=C/c1ccccc1)CC(O)CCc1ccccc1 (stereo unspecified) | i
COc1cc(C=O)ccc1OCCCOc1cccc(C)c1C | i
Cc1nc2c(ccc3nc(NC(=O)c4ccc(OC(C)C)cc4)sc32)s1 | i
CCOc1ccc(-c2nc3s/c(=C\c4ccc(C)o4)c(=O)n3n2)cc1 | i
O=C(Nc1sc2c(c1C(=O)NCC1CCCO1)CCCC2)c1ccccc1Br (stereo unspecified) | i
O=C(Nc1ccccc1Oc1ccccc1)c1ccccc1[N+](=O)[O-] | i
COc1ccc(N2CCN(C(=O)c3cc4cc5ccc(OC)cc5nc4s3)CC2)cc1 | i
NNC(=O)C(=O)Nc1nc(-c2ccc(Cl)cc2)cs1 | i
NC(=O)C1CCN([C@H]2[C@@H]3OC[C@@H](O3)[C@@H](NCc3cnc4ccccc4c3)[C@@H]2O)CC1 | i
CC1=NN(c2ccccc2)C(=O)/C1=C/c1ccc(O)c(Br)c1 | i
N/C(=N/OC(=O)c1ccccc1F)c1ccncc1 | i
COc1cc(Nc2ncnc3c2cnn3-c2cccc(C)c2)cc(OC)c1OC | i
COc1cccc(C2CCN(C(=O)c3ccc(CSC)o3)C2)c1OC (stereo unspecified) | i
O=C(CCC1CCN(C(=O)c2ccsc2)CC1)NC1CC1 | i
COc1cc(CN2CCN(Cc3ccccc3)CC2)c([N+](=O)[O-])cc1OC | i
COc1ccc(Cl)cc1N1C(=O)c2c(C)nc3ccccc3c2C1=O | 31%*
Cc1ccc(S(=O)(=O)N(Cc2ccc([N+](=O)[O-])cc2)C(C)(C)C)cc1 | i
Cc1cc(NCCO)n2c(nc3ccccc32)c1C#N | i
Cc1cc(C)nc(NC(=O)CCCC(=O)O)c1 | i
SMILES | ST2 IL33 inh
O=c1cc(-c2ccccc2)c2ccc(O)cc2o1 | i
O=C(Cn1c(=O)c2sccc2n(Cc2ccc(Cl)cc2)c1=O)NCc1ccco1 | i
COc1nc(N(C)C)nc(N(C)C)n1 | i
COc1ccccc1NC(=O)c1ccc(OCc2ccccc2)cc1 | i
Cc1nc(C2CC2)ncc1C(=O)N1C[C@@H]2CC[C@H]1C2 | i
Cc1ccc(N2C(=O)c3cccnc3C2=O)c(C)c1 | i
Cc1ccc(Nc2cc(C)nc(Nc3ccc(NC(=O)c4ccccc4C)cc3)n2)cc1 | i
Cc1cc(C)nc(NC2=NCC(=O)N2c2ccccc2C)n1 | i
CCOC(=O)C1(CC2CCCCO2)CCN(C(=O)C#Cc2ccccc2)CC1 (stereo unspecified) | i
COc1ccc2cc3cc(C(=O)NCc4ccc(C)cc4)sc3nc2c1 | 31%*
Cc1cc(C)nc(NS(=O)(=O)c2ccc(NC(=O)c3ccc(-c4ccccc4)cc3)cc2)n1 | i
Cc1cc(C)c2ccc(CO)nc2c1O | i
COc1ccc(C2CC(c3ccc(Br)cc3)=NN2C(=O)CCCC(=O)O)cc1 (stereo unspecified) | i
CNC(=O)c1cc2c(cn1)[nH]c1ccccc12 | i
CCN(CC)C(=O)[C@@H](C)C1CC[C@@]2(C)CC[C@H](NC(=O)c3ccncc3)[C@@H](C)[C@@H]2[C@H]1O (stereo partly specified) | 49%*
O=C(Nc1ccccc1[N+](=O)[O-])C1=C(O)CCn2c1nc1ccccc12 | 34%*
CC(C)c1ccc(-c2nccn2CCn2cccn2)cc1 | i
COc1cc(NC(=S)N[C@H]2CO[C@H]3[C@@H]2OC[C@H]3OC(=O)Nc2ccc(C(C)=O)cc2)cc(OC)c1 | i
CC(C)c1ccc(/C=C2/SC(=Nc3ccccc3)NC2=O)cc1 | 37%*
Cc1ccc(CNC(=O)CCC(=O)O)cc1 | i
O=C(N[C@H]1CCN2C(=O)c3cc(-c4ccccc4F)ccc3NC(=O)[C@@H]2C1)c1ccco1 | 60%*
Cc1ccc(-c2onc3ccc(Cl)cc23)cc1 | 45%*
COc1ccc(NC(=O)N[C@H]2C[C@@H](c3nc(-c4ccc(OC)cc4)no3)N(C)C2)cc1 | i
CCc1c(C(=O)NC(CC)c2ccccn2)csc1C (stereo unspecified) | i
CC(=O)Nc1ccc(S(=O)(=O)N2C[C@@H]3C[C@H](C2)c2ccc(-c4ccccc4C)c(=O)n2C3)cc1 | i
SMILES | ST2 IL33 inh
CCc1ccc(CN(C)Cc2cnc3c(-c4ccccc4)cnn3c2)nc1 | i
CCOc1cc(/C=C(\C#N)c2nn(-c3ccccc3)c(N)c2C#N)cc(Br)c1OC | 31%*
O=C1C(Br)=C(Br)C(=O)c2ccccc21 | i
COc1ccc2c(=O)c(-c3ccccc3C)c(C)oc2c1C | i
COc1ccc(CNS(=O)(=O)c2cc(Cl)ccc2Cl)cc1 | i
COc1ccccc1-n1cnc2cc(NC(=O)c3cccc(C)c3)ccc21 | i
Cc1cccn2c(=O)c3cc(C(=O)NC4CCCCC4)c(=N)n(C(C)C)c3nc12 | i
Cc1ccccc1NC1=CC(=NS(=O)(=O)c2ccc(F)cc2)c2ccccc2C1=O | 77%*
COc1ccc(-c2ccc(C(C)=O)cc2)cc1 | i
Cn1c(=O)c2nc3ccc(N)cc3nc2n(C)c1=O | i
Cc1ccccc1-c1cc(O)c2c(c1)CN(C(=O)CC(F)(F)F)CCO2 | i
CN1C(=O)CC(C(=O)Nc2cccc(Cl)c2)SC1=Nc1cccc(F)c1 (stereo unspecified) | i
COc1ccc(/C=C2\C(=O)Nc3ccc(Br)cc32)c(OC)c1OC | i
CCN(CC)C(=O)Cn1cc(C(=O)N2CCN(c3ccc(Cl)cn3)CC2)nn1 | i
COc1ccccc1OCCCOc1ccc(/C=C2/C(=N)N3C=CSC3=NC2=O)cc1OC | 34%*
COc1ccc(N(C(=O)C(C)Oc2ccccc2)C2C=CS(=O)(=O)C2)cc1 (stereo unspecified) | i
CCc1ccc(OCC(=O)Nc2ccc(N3CCN(C(C)=O)CC3)cc2)cc1 | i
COC(=O)[C@@H]1Cc2ncn(Cc3ccc(OC)cc3)c2CN1Cc1cccc(C#N)c1 | 41%*
Cc1ccccc1C(=O)Nc1ccc([N+](=O)[O-])cc1 | i
Cc1cc(-c2cc(NC3CCNCC3)nc3[nH]ccc23)c(=O)[nH]c1C | 38%*
Cc1ccnc(Nc2nc(-c3ccccn3)cs2)c1 | i
CC1=NN(c2ccccc2)C(=O)C1C(=O)c1ccc(F)cc1 (stereo unspecified) | 37%*
O=c1ccn(-c2ccccc2)[nH]1 | i
O=CN1CCN(Cc2cc(F)ccc2F)CC1 | i
CN1[C@@H](CCC(=O)N2CCN(c3ccccc3)CC2)CNC(=O)[C@@H]2[C@H]1CCN2Cc1ncc[nH]1 | i
SMILES | ST2 IL33 inh
CCOC(=O)Cn1cnc2c(oc3ccccc32)c1=O | i
CCC(=O)Nc1cccc(C(=O)NCCC2=CSC3=NCCCN23)c1 | i
CC1CC(C)CN(S(=O)(=O)c2ccc(C(=O)Nc3nc(-c4cccs4)cs3)cc2)C1 (stereo unspecified) | i
CC(=O)Nc1ccc(S(=O)(=O)N(CCCN2CCOCC2)Cc2cccs2)cc1 | i
CC(C)Nc1ccc(-c2cc(N)nc3[nH]ccc23)nn1 | i
Cc1sc2ncnc(Sc3nnnn3-c3ccccc3)c2c1C | 44%*

Assay outcomes: PubChem, Paczesny and Yang Labs, IUPUI and University of Michigan
